Potency data for 25 compounds are collected here from PubChem BioAssay (Tox21).

Assay [1] in a line: qHTS assay to identify small molecule antagonists of the estrogen related receptor (ERR) signaling pathway from Tox21 library - cell viability counter screen (AID 1224834). Further: nearly all actives have a fitted effect of over 30% in size. Further: potency means the concentration at half of the fitted maximal effect. The method in brief: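 Viability readout (CellTiter-Fluor fluorescence, 30 min at 37 C) multiplexed with the ERR assay; cells treated 17.5 h at 37 C with compounds delivered in DMSO.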
(In qHTS, concentration-response curves come from the screen itself.)

For assay [2], the target named is Luciferin 4-monooxygenase (Photinus pyralis) (UniProt P08659). Kind of assay: qHTS assay to identify small molecule inhibitors of firefly luciferase (AID 1224835). Further: nearly all actives have a fitted effect of over 25% in size. Further: potency means the concentration at half of the fitted maximal effect. The method in brief:
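Quantitative HTS format; KM concentrations of both substrates. Purified P. pyralis FLuc activity quantified from luminescence images.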

Assay [3] can be described thus: qHTS assay to identify small molecule agonists of the constitutive androstane receptor (CAR) signaling pathway - cell viability counter screen (AID 1224836). Further: nearly all actives have a fitted effect of over 45% in size. Further: potency means the concentration at half of the fitted maximal effect. In outline:
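Double-stable HepG2 hepatoma cells (hCAR plus CYP2B6-2.2kb) are treated for 23 h at 37 C with test compounds in 15-point concentration series. PK11195 at 0.75 uM final is co-added. Cell viability is quantified by CellTiter-Fluor.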

In assay [4] the target is Nuclear receptor subfamily 1 group I member 3 (Homo sapiens) (UniProt Q14994). Nature of the assay: qHTS assay to identify small molecule antagonists of the constitutive androstane receptor (CAR) signaling pathway (AID 1224838).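 Further: HepG2 cells stably expressing hCAR with CYP2B6 luciferase reporter stimulated by CITCO; nearly all actives have a fitted effect of over 40% in size.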 Further: potency means the concentration at half of the fitted maximal effect. In outline:
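Quantitative HTS in double-stable HepG2-CYP2B6-hCAR cells. After 4 h plating, cells get compound (15 concentrations) and CITCO at 50 nM final, incubate 24 h at 37 C, then ONE-Glo luminescence is read.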

Assay [5] can be described thus: qHTS assay to identify small molecule antagonists of the estrogen related receptor signaling pathway with the pleiotropic PPARgamma coactivator (PGC) from Tox21 10K library - cell viability counter screen (AID 1224840; active means well fitted cell-killing curve with a large enough effect in the repeat runs, not every such curve was filed as active; further: nearly all actives have a fitted effect of over 40% in size; further: potency means the concentration at half of the fitted maximal effect). The method in brief:
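Compounds in DMSO, alongside positive and negative controls, were pinned onto PGC/ERR cells (2,000 per well). Exposure lasted 17.5 hours at 37 C, followed by a 30-minute CellTiter-Fluor incubation and fluorescence reading.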

The target of assay [6] is Thyrotropin receptor (Homo sapiens) (UniProt P16473). Kind of assay: qHTS assay to identify small molecule agonists of the thyroid stimulating hormone receptor (TSHR) signaling pathway (AID 1224843; calls by dose curve; further: nearly all actives have a fitted effect of over 45% in size). In outline: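 TSHR-expressing HEK293 cells (800 per well) were exposed to compounds for 30 min at room temperature. cAMP was then detected by HTRF competition with cAMP-d2 and anti-cAMP cryptate, read after 1 h at room temperature. Fifteen concentrations, triplicate.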

The nature of assay [7]: qHTS assay to identify small molecule antagonists of the constitutive androstane receptor (CAR) signaling pathway - cell viability counter screen (AID 1224837). Further: nearly all actives have a fitted effect of over 45% in size. Further: potency means the concentration at half of the fitted maximal effect. The method in brief:
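Fluorescence from CellTiter-Fluor served as the viability signal. Human hepatoma HepG2 cells stably bearing hCAR and CYP2B6-2.2kb received compound plus CITCO (50 nM final) for 23 hr.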

Assay [8] can be described thus: qHTS assay to identify small molecule agonists of the estrogen related receptor signaling pathway with the pleiotropic PPARgamma coactivator (PGC) from Tox21 10K library (AID 1224842). Further: nearly all actives have a fitted effect of over 15% in size. Further: potency means the concentration at half of the fitted maximal effect. In outline:
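PGC/ERR reporter cells (NTP line) were seeded 2,000 per well, rested 6 h at 37 C/5% CO2, then pin-dosed with compounds in DMSO for 18 h at 37 C; luciferase read by One-Glo luminescence after 30 min at room temperature.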

The target of assay [9] is Nuclear receptor subfamily 1 group I member 3 (Homo sapiens) (UniProt Q14994). Kind of assay: qHTS assay to identify small molecule agonists of the constitutive androstane receptor (CAR) signaling pathway (AID 1224839). Further: nearly all actives have a fitted effect of over 15% in size. Further: potency means the concentration at half of the fitted maximal effect. In outline: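 Readout: firefly luciferase luminescence via ONE-Glo. System: HepG2 double-stable for hCAR and CYP2B6-2.2kb. Conditions: 15-point compound titration, PK11195 at 0.75 uM final, 24 h incubation.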

A short description of assay [10]: qHTS assay to identify small molecule antagonists of the estrogen related receptor signaling pathway with the pleiotropic PPARgamma coactivator (PGC) from Tox21 10K library (AID 1224841; call rule not given here; further: actives are mostly falling curves and most rising ones were filed inactive; nearly all actives have a fitted effect of over 50% in size; further: potency means the concentration at half of the fitted maximal effect). In outline:
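Compound exposure ran 18 hours at 37 C in PGC/ERR cells (2,000/well) that had first rested 6 hours in a 37 C/5% CO2 incubator. Luciferase activity was then detected with One-Glo after a 30-minute room-temperature step.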

Results filed as inconclusive are left out. Calls of active or inactive are those of the source. Unless noted, the call rests on the fitted dose curve; in most records, active means well fitted curve in the direction sought with a large enough effect in the repeat runs; inconclusive means weak or mixed curves; inactive means no such curve, though single readings can be large; an effect the other way counts as inactive or inconclusive.

Thyrotropin receptor (Homo sapiens), sequence (P16473 whole entry, looked up): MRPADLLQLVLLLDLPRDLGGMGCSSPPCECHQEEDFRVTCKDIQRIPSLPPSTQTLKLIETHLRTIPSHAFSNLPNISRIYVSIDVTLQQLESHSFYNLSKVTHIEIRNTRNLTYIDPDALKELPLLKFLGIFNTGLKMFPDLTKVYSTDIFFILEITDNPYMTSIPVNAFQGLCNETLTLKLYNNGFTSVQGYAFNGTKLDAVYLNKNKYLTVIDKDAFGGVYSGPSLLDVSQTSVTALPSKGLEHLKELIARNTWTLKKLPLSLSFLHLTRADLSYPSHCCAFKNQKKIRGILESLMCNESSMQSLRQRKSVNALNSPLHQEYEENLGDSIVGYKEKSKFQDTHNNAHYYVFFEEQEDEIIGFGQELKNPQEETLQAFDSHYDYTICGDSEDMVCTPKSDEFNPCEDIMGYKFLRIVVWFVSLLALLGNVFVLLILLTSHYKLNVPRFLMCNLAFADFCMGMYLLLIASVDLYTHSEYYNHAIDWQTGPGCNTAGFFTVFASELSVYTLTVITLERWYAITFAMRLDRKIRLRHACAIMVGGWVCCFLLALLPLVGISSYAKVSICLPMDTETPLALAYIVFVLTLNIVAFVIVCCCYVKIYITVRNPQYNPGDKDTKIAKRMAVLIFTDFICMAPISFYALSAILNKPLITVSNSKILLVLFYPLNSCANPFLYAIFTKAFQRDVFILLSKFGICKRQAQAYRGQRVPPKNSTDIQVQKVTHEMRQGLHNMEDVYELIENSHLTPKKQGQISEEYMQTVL
Nuclear receptor subfamily 1 group I member 3 (Homo sapiens), sequence (Q14994 whole entry, looked up): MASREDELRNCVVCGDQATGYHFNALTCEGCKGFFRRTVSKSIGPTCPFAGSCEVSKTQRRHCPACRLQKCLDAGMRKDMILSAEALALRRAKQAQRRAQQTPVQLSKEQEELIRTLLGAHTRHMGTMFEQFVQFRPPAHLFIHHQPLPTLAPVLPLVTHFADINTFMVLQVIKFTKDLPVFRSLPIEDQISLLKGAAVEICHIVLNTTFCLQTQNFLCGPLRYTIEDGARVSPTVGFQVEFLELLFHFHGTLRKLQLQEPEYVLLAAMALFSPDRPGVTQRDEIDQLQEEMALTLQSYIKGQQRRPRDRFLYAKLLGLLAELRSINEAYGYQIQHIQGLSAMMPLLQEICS
Luciferin 4-monooxygenase (Photinus pyralis), sequence (P08659 whole entry, looked up): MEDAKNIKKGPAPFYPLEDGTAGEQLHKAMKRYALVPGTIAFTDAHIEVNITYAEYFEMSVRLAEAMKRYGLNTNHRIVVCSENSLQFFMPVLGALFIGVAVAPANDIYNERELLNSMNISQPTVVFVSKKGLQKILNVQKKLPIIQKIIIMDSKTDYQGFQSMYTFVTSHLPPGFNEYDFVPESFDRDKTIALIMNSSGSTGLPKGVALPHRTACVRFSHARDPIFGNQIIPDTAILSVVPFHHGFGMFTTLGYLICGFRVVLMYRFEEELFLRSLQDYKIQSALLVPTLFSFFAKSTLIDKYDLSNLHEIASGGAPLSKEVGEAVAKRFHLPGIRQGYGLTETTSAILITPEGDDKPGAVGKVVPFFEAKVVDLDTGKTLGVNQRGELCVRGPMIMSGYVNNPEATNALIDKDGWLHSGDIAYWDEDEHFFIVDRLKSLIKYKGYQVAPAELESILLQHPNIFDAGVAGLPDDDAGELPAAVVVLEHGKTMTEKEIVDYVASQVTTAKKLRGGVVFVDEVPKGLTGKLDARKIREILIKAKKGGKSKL

For the compound `COc1ccc(NC(=O)CC(C)=O)cc1`, the Potency result in assay [1], in assay [2], in [3], in assay [4], in assay [5] and in assay [6] was “inactive” each time.

For the compound `Cc1cc(=O)oc2cc(O)cc(O)c12`, the Potency entry in assay [1], in assay [2], in [7], in assay [4], in [8] and in assay [6] was “inactive” each time.

In the case of `Cc1ccc(N/N=c2\c(=O)cc/c(=N\Nc3ccc(S(=O)(=O)O)cc3)c2=O)c(C)c1`, the Potency in [1] was 30.6 µM (active); in assay [3], 30.6 µM (active); in assay [7], 48.6 µM (active); in assay [5], 30.6 µM (active). Besides, the Potency result in assay [4], in assay [9], in assay [8] and in assay [6] was “inactive” in each case.

With `CCCCCCCCCCCCOCCOCCOCCOCCOCCOCCOCCOCCOCCO`, the figures for the Potency in assay [1] and in assay [10] were 26.6 µM (active) and 5.31 µM (active), respectively. In addition, the Potency entry in assay [2], in assay [4] and in [8] was “inactive” throughout.

On to `COCCOc1cc2cc(C(=O)NC3CCN(C(C)C)CC3)n(CC(=O)Nc3ccc(Cl)cn3)c2cn1`, for which the Potency entry in assay [1], in [2], in assay [7], in assay [5] and in [6] was “inactive” each time.

Regarding `CNc1ccc([N+](=O)[O-])cc1`, the Potency in [1] is 43.4 µM (active); in [2], 40 µM (active); in [5], 48.7 µM (active). Also, the Potency result in [4], in assay [10], in assay [8] and in assay [6] was “inactive” throughout.

`O=S(=O)(O)c1ccc(N=Nc2c(O)ccc3ccccc23)cc1`: the Potency in assay [1] is 27.3 µM (active); in [2], 35.6 µM (active); in assay [7], 30.6 µM (active); in assay [5], 48.6 µM (active). Moreover, the Potency result in assay [4] was “inactive”.

Turning to `O=C(O)c1cc(N=Nc2ccc([N+](=O)[O-])cc2)ccc1O`, the Potency in [1] was 47.7 µM (active); in assay [2], 0.878 µM (active); in [9] it was 0.673 µM (active); in assay [8] it was 9.51 µM (active). The Potency entry in assay [6] was “inactive”.

Consider `CNC(=O)c1ccccc1Sc1ccc2c(/C=C/c3ccccn3)n[nH]c2c1`, for which, in assay [1], the Potency was 26.6 µM (active). In addition, the Potency result in [3], in assay [4] and in assay [6] was “inactive” each time.

Take `CCOC(=O)NNc1ccc(N(CC)CC(C)O)nn1` (stereo not given): the Potency entry in [1], in assay [3], in assay [7], in assay [9], in assay [10] and in assay [8] was “inactive” in each case. In addition, the Potency result in assay [6] was “inactive”.

As to `C#C[C@]1(O)CC[C@H]2[C@@H]3[C@H](C)CC4=C(CCC(=O)C4)[C@H]3CC[C@@]21C`, the Potency result in [1], in assay [3], in assay [7], in assay [9], in assay [5] and in [8] was “inactive” in each case.

On to `CCN(CC)c1ccc2c(-c3ccc(S(=O)(=O)O)cc3S(=O)(=O)[O-])c3ccc(=[N+](CC)CC)cc-3oc2c1`, for which the Potency in assay [1] was 22.4 µM (active); in [3], 31.6 µM (active); in assay [7] it was 28.2 µM (active); in assay [10] it was 28.2 µM (active). For the same compound, the Potency entry in assay [9] and in assay [8] was “inactive” throughout.

`Cc1ccc(-c2ccccc2)cc1`: the Potency result in assay [1], in assay [3], in [4], in [9], in assay [5] and in assay [8] was “inactive” throughout. Besides, in [6], the Potency entry was “inactive”.

Regarding `CCCCC(CC)COC(=O)CCCCC(=O)OCc1ccccc1` (stereo not given), the Potency result in assay [1], in assay [3], in assay [7], in [4], in assay [9] and in assay [5] was “inactive” throughout. Moreover, the Potency result in assay [6] was “inactive”.

As to `Clc1sc(Cl)c(Cl)c1Cl`, the Potency entry in assay [1], in [3], in assay [7], in [4], in assay [9] and in [10] was “inactive” throughout. For the same compound, the Potency result in assay [8] and in assay [6] was “inactive” throughout.

Regarding `OC[C@@H](O)[C@@H](O)CO`, the Potency entry in [1], in assay [3], in assay [7], in [5], in [10] and in assay [8] was “inactive” throughout. Also, in assay [6], the Potency result was “inactive”.

Take `Sc1nc2ccccc2s1`: the Potency result in assay [1], in [3], in assay [7], in assay [4], in assay [9] and in assay [10] was “inactive” each time. Also, the Potency result in assay [8] and in assay [6] was “inactive” in each case.

As to `COc1ccc2cc1Oc1ccc(cc1)C[C@H]1c3c(cc4c(c3Oc3cc5c(cc3OC)CCN(C)[C@@H]5C2)OCO4)CCN1C`, the Potency in [1] was 23.7 µM (active); in assay [3] it was 26.6 µM (active); in assay [7], 23.7 µM (active); in assay [4] it was 23.7 µM (active). Further, the Potency result in assay [9], in assay [8] and in assay [6] was “inactive” throughout.

As to `[Cl][Pt-2]([Cl])([Cl])[Cl]`, the Potency result in assay [1], in [3], in assay [7], in [4], in assay [5] and in [8] was “inactive” throughout.

Take `Cc1cc(C(C)(C)C)cc(C)c1CC1=NCCN1`: the Potency result in [1], in assay [3], in assay [7], in assay [4], in assay [9] and in assay [8] was “inactive” each time. In assay [6], the Potency entry was “inactive”.

Turning to `Nc1ccc(Oc2ccc(Cl)cc2)cc1`, the Potency entry in assay [1], in assay [3], in [4], in [5], in assay [10] and in assay [8] was “inactive” each time. In addition, the Potency result in assay [6] is “inactive”.

For `O=C1NC(=O)[C@@H]2CC=CC[C@H]12`, the Potency result in assay [1], in [3], in [7], in assay [4], in [9] and in assay [5] was “inactive” in each case. Further, in [6], the Potency result is “inactive”.

In the case of `CN(C)CCN1CCN(c2cccc(Cl)c2)C1=O`, the Potency result in assay [1], in assay [3], in assay [4], in [9], in assay [5] and in assay [6] was “inactive” in each case.

Take `C#Cc1ccc(-c2ccccc2F)cc1`: the Potency result in assay [1], in assay [3] and in assay [4] was “inactive” throughout.

Regarding `CCCCOC(=O)CO`, the Potency entry in assay [1], in [3], in [7], in assay [4] and in assay [5] was “inactive” throughout.
